Results reported in publication PMC8384837, “Expanding the binding specificity for RNA recognition by a PUF domain”.

Assays:
Experiment in all cases: yeast three-hybrid, YBZ-1, SC-Leu-His + 0.5 mM 3-AT, 4 days
Conditions in all cases: tags: N-Gal4 AD-HA kept; label: inside an RPR1-promoter hybrid RNA with tandem MS2 sites; ssRNA
[1] = target: PUM1 PUF domain R5-KKE (Homo sapiens, UniProt Q14671 828-1176, C1007K;R1008K;Q1011E)
Method in brief: (§1)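 Sequencing with Illumina followed PCR amplification of the repeat regions from transformants grown four days on SC-Leu (input) or SC-Leu-His + 0.5 mM 3-AT (selection). The transformants were strain YBZ-1 with a LexA–MS2 coat fusion and a HIS3 reporter, carrying Pumilio-1 PUF domain libraries and matching RNA elements. The interaction score is the log change in variant frequency from input to selection, computed in log2 with a pseudocount of 1 for absent variants.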

[2] = target: PUM1 PUF domain R5-RFP (Homo sapiens, UniProt Q14671 828-1176, C1007R;R1008F;Q1011P)
Method in brief: as §1

[3] = target: PUM1 PUF domain R5-RNT (Homo sapiens, UniProt Q14671 828-1176, C1007R;R1008N;Q1011T)
Method in brief: as §1

[4] = target: PUM1 PUF domain R1-RAT (Homo sapiens, UniProt Q14671 828-1176, S863R;R864A;Q867T)
Method in brief: as §1

[5] = target: PUM1 PUF domain R1-NLR (Homo sapiens, UniProt Q14671 828-1176, S863N;R864L;Q867R)
Method in brief: as §1

[6] = target: PUM1 PUF domain R4-GNL (Homo sapiens, UniProt Q14671 828-1176, N971G;H972N;Q975L)
Method in brief: as §1

[7] = target: PUM1 PUF domain R4-PWK (Homo sapiens, UniProt Q14671 828-1176, N971P;H972W;Q975K)
Method in brief: as §1

[8] = target: PUM1 PUF domain R4-GPG (Homo sapiens, UniProt Q14671 828-1176, N971G;H972P;Q975G)
Method in brief: as §1

[9] = target: PUM1 PUF domain R5-KFK (Homo sapiens, UniProt Q14671 828-1176, C1007K;R1008F;Q1011K)
Method in brief: as §1

[10] = target: PUM1 PUF domain R5-DFY (Homo sapiens, UniProt Q14671 828-1176, C1007D;R1008F;Q1011Y)
Method in brief: as §1

[11] = target: PUM1 PUF domain R4-SMC (Homo sapiens, UniProt Q14671 828-1176, N971S;H972M;Q975C)
Method in brief: as §1

[12] = target: PUM1 PUF domain R8-PYG (Homo sapiens, UniProt Q14671 828-1176, N1122P;Q1126G)
Method in brief: as §1

[13] = target: PUM1 PUF domain R8-RRQ (Homo sapiens, UniProt Q14671 828-1176, N1122R;Y1123R)
Method in brief: as §1

[14] = target: PUM1 PUF domain R8-KRG (Homo sapiens, UniProt Q14671 828-1176, N1122K;Y1123R;Q1126G)
Method in brief: as §1

## GGCUAGAACUAGUGGAUCCCCCGGCGCCCGGCGGCUCGAGCCCGGGUAAGUGUCAAUAGUCUGCAUGCCGCCGGGCGCCAUGCCUGCAGGUCGACUCUAGAAAACAUG
[1]
  binding signal: 5.07 log2 enrichment (interaction score)
[2]
  binding signal: 4.87 log2 enrichment (interaction score)
[3]
  binding signal: 2.85 log2 enrichment (interaction score)

## GGCUAGAACUAGUGGAUCCCCCGGCGCCCGGCGGCUCGAGCCCGGGUAAGUGUAAAUCGUCUGCAUGCCGCCGGGCGCCAUGCCUGCAGGUCGACUCUAGAAAACAUG
[4]
  binding signal: 4.37 log2 enrichment (interaction score)

## GGCUAGAACUAGUGGAUCCCCCGGCGCCCGGCGGCUCGAGCCCGGGUAAGUGUAAAUUGUCUGCAUGCCGCCGGGCGCCAUGCCUGCAGGUCGACUCUAGAAAACAUG
[4]
  binding signal: 3.04 log2 enrichment (interaction score)
[5]
  binding signal: 3.68 log2 enrichment (interaction score)

## GGCUAGAACUAGUGGAUCCCCCGGCGCCCGGCGGCUCGAGCCCGGGUAAGUGUACAUAGUCUGCAUGCCGCCGGGCGCCAUGCCUGCAGGUCGACUCUAGAAAACAUG
[6]
  binding signal: 1.04 log2 enrichment (interaction score)
[7]
  binding signal: 6.55 log2 enrichment (interaction score)
[8]
  binding signal: 2.28 log2 enrichment (interaction score)

## GGCUAGAACUAGUGGAUCCCCCGGCGCCCGGCGGCUCGAGCCCGGGUAAGUGUUAAUAGUCUGCAUGCCGCCGGGCGCCAUGCCUGCAGGUCGACUCUAGAAAACAUG
[9]
  binding signal: 5.11 log2 enrichment (interaction score)
[10]
  binding signal: 4.07 log2 enrichment (interaction score)
[3]
  binding signal: 3.11 log2 enrichment (interaction score)

## GGCUAGAACUAGUGGAUCCCCCGGCGCCCGGCGGCUCGAGCCCGGGUAAGUGUAUAUAGUCUGCAUGCCGCCGGGCGCCAUGCCUGCAGGUCGACUCUAGAAAACAUG
[11]
  binding signal: 2.83 log2 enrichment (interaction score)
[6]
  binding signal: 3.47 log2 enrichment (interaction score)
[7]
  binding signal: 6.97 log2 enrichment (interaction score)
[8]
  binding signal: 2.98 log2 enrichment (interaction score)

## GGCUAGAACUAGUGGAUCCCCCGGCGCCCGGCGGCUCGAGCCCGGGUAAGCGUAAAUAGUCUGCAUGCCGCCGGGCGCCAUGCCUGCAGGUCGACUCUAGAAAACAUG
[12]
  binding signal: 2.76 log2 enrichment (interaction score)
[13]
  binding signal: 2.97 log2 enrichment (interaction score)
[14]
  binding signal: 4.19 log2 enrichment (interaction score)
